Test systems include NCI-H23 lung; NCI-H226 lung; NCI-H322M lung; HOP-62 NSCLC; NCI-H460 lung; NCI-H522 lung; A549/ATCC NSCLC; 786-0 renal; COLO 205 colon; DU-145 prostate; K-562 leukemia; MDA-MB-231 breast; RXF 393 renal; SF-268 CNS; SF-295 CNS; SF-539 CNS; UACC-257 melanoma; M14 melanoma; MALME-3M melanoma.
Common to all, as to test: NCI-60 one-dose screen, 48 h (100 = growth as untreated, 0 = no growth, -100 = all killed)
Common to all, as to settings: 10 µM

The panel holds about 83,000 compounds, 20% with a hit somewhere; the sample as a whole holds those more often.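 Each cell line was grown in a 96-well plate and treated with one concentration of compound for 48 hours. Values below 10 were considered active.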 Values without a mark were called inactive. Calls of active or inactive are those of the source.

Turning to `CC1=NN(c2ccccc2)C(=O)/C1=C\N1CC(=O)NC1=S`, the growth in the experiment with NCI-H23 lung was 98.1%; in the experiment on NCI-H226 lung, 98.4%; in the experiment with NCI-H322M lung, 108%; with HOP-62 NSCLC, 99.5%; with NCI-H460 lung, 98.6%; in the experiment on NCI-H522 lung it was 81.7%. Also, the growth was 100% in the experiment on A549/ATCC NSCLC; 104% with 786-0 renal; 106% with COLO 205 colon; 106% in the experiment with DU-145 prostate; 104% in the experiment on K-562 leukemia; 98.3% in the experiment with MDA-MB-231 breast. The growth in the experiment on RXF 393 renal was 108%; in the experiment on SF-268 CNS, 101%; in the experiment on SF-295 CNS it was 104%; in the experiment with SF-539 CNS it was 109%; with UACC-257 melanoma, 90.6%; in the experiment on M14 melanoma, 103%.

As to `COC(=O)c1ccccc1N(C)C`, the growth with NCI-H23 lung is 97.7%; in the experiment with NCI-H226 lung, 99.3%; in the experiment on NCI-H322M lung, 104%; in the experiment with HOP-62 NSCLC it was 89.7%; with NCI-H460 lung, 110%; in the experiment with NCI-H522 lung, 99.1%. In addition, the growth is 92.7% in the experiment on A549/ATCC NSCLC; 102% in the experiment on 786-0 renal; 101% in the experiment on COLO 205 colon; 108% with DU-145 prostate; 81.4% with K-562 leukemia; 101% in the experiment on MALME-3M melanoma. The growth in the experiment with MDA-MB-231 breast was 112%; with RXF 393 renal, 118%; with SF-268 CNS, 107%; in the experiment on SF-295 CNS, 98.7%; in the experiment with SF-539 CNS, 115%; in the experiment on UACC-257 melanoma it was 103%. Also, the growth with M14 melanoma is 102%.

For `CC(=O)Nc1cccc(NC(C)=O)n1`, the growth in the experiment with NCI-H23 lung was 128%; with NCI-H226 lung, 103%; in the experiment with NCI-H322M lung, 104%; with HOP-62 NSCLC, 101%; in the experiment on NCI-H460 lung it was 104%; in the experiment on NCI-H522 lung, 100%. Moreover, the growth in the experiment on A549/ATCC NSCLC is 108%; in the experiment on 786-0 renal it was 101%; in the experiment on COLO 205 colon it was 123%; in the experiment with DU-145 prostate, 110%; in the experiment with K-562 leukemia it was 96.6%; in the experiment with MALME-3M melanoma, 91.5%. Besides, the growth was 107% in the experiment with MDA-MB-231 breast; 100% in the experiment on SF-268 CNS; 108% in the experiment on SF-295 CNS; 103% with SF-539 CNS; 102% with UACC-257 melanoma; 103% with M14 melanoma.

For the compound `C/C(O)=C(\C=N\C(N)=S)C(=O)Nc1ccccc1`, the growth is 94.5% with NCI-H23 lung; 87.1% in the experiment on NCI-H226 lung; 104% in the experiment with NCI-H322M lung; 90.9% in the experiment on HOP-62 NSCLC; 99.9% with NCI-H460 lung; 83.7% in the experiment with NCI-H522 lung. Moreover, the growth in the experiment on A549/ATCC NSCLC was 100%; in the experiment with 786-0 renal it was 105%; with COLO 205 colon it was 104%; with DU-145 prostate, 109%; in the experiment on K-562 leukemia, 107%; in the experiment with MDA-MB-231 breast it was 92.2%. Besides, the growth in the experiment on RXF 393 renal is 107%; in the experiment with SF-268 CNS it was 101%; with SF-295 CNS, 110%; with SF-539 CNS it was 114%; with UACC-257 melanoma it was 97.7%; in the experiment on M14 melanoma it was 105%.

Regarding `CC(=O)c1ccc2c(ccc3ccccc32)c1`, the growth is 102% in the experiment with NCI-H23 lung; 94% in the experiment on NCI-H226 lung; 105% with NCI-H322M lung; 115% in the experiment on HOP-62 NSCLC; 101% in the experiment with NCI-H460 lung; 93.1% in the experiment with NCI-H522 lung. Further, the growth was 95.3% with A549/ATCC NSCLC; 91% in the experiment on 786-0 renal; 111% in the experiment with COLO 205 colon; 111% in the experiment on DU-145 prostate; 90.5% with K-562 leukemia; 110% in the experiment on MALME-3M melanoma. In addition, the growth in the experiment on MDA-MB-231 breast is 105%; with SF-268 CNS it was 104%; with SF-295 CNS, 99.3%; in the experiment with SF-539 CNS it was 97.5%; in the experiment on UACC-257 melanoma it was 108%; in the experiment with M14 melanoma, 89.1%.

Take `Cc1ccccc1C1N=C2Oc3ccccc3C=C2C(=O)N1` (stereo not drawn): the growth in the experiment on NCI-H23 lung is 48.7%; with NCI-H226 lung it was 3.49% (active); with NCI-H322M lung, 37.4%; in the experiment with HOP-62 NSCLC, 33.3%; in the experiment with NCI-H460 lung it was 30.6%; in the experiment with NCI-H522 lung, -32.7% (active). Moreover, the growth in the experiment on A549/ATCC NSCLC is 33.5%; with 786-0 renal, 37.8%; with COLO 205 colon, 0.577% (active); in the experiment with DU-145 prostate it was 20.4%; in the experiment on K-562 leukemia, 24.2%; in the experiment on MALME-3M melanoma it was 51.8%. Moreover, the growth was 32.5% with MDA-MB-231 breast; -4.6% (active) with RXF 393 renal; 53.7% with SF-268 CNS; -5.32% (active) with SF-539 CNS; 56.2% in the experiment on UACC-257 melanoma; -24.7% (active) with M14 melanoma.

Regarding `CN(C)/N=C/c1ccccc1O`, the growth with NCI-H23 lung was 113%; with NCI-H226 lung, 98.6%; with NCI-H322M lung, 89.7%; in the experiment with HOP-62 NSCLC it was 109%; in the experiment on NCI-H460 lung it was 100%; in the experiment with NCI-H522 lung, 96.2%. Also, the growth in the experiment on A549/ATCC NSCLC was 104%; in the experiment with 786-0 renal, 92.8%; in the experiment on COLO 205 colon, 112%; in the experiment on DU-145 prostate, 125%; in the experiment on K-562 leukemia it was 120%; with MALME-3M melanoma it was 109%. For the same compound, the growth is 106% with MDA-MB-231 breast; 106% with SF-268 CNS; 112% in the experiment with SF-295 CNS; 94.6% with SF-539 CNS; 109% with UACC-257 melanoma; 106% in the experiment with M14 melanoma.

With `Cc1ccc(Cl)cc1N1C(=O)CC(Sc2ccccc2N)C1=O` (stereo not drawn), the growth with NCI-H23 lung is 101%; in the experiment with NCI-H226 lung, 103%; with NCI-H322M lung, 127%; with HOP-62 NSCLC it was 94.2%; in the experiment with NCI-H460 lung, 111%; in the experiment with NCI-H522 lung, 97%. The growth in the experiment on A549/ATCC NSCLC is 88.6%; in the experiment on 786-0 renal it was 106%; with COLO 205 colon it was 110%; with DU-145 prostate, 123%; in the experiment on K-562 leukemia, 118%; in the experiment with MALME-3M melanoma, 138%. Moreover, the growth with MDA-MB-231 breast was 108%; with RXF 393 renal, 92.5%; in the experiment with SF-295 CNS, 111%; with SF-539 CNS, 105%; with UACC-257 melanoma, 88.4%; in the experiment with M14 melanoma, 118%.

On to `CCC/C=C(/C(C)=O)C(=O)OCC`, for which the growth in the experiment with NCI-H23 lung was 107%; with NCI-H226 lung, 95.7%; in the experiment with NCI-H322M lung, 110%; with HOP-62 NSCLC it was 108%; with NCI-H460 lung it was 114%; in the experiment on NCI-H522 lung it was 111%. Further, the growth with A549/ATCC NSCLC was 90.8%; in the experiment on 786-0 renal, 113%; with COLO 205 colon, 113%; in the experiment with DU-145 prostate, 114%; with K-562 leukemia, 104%; with MALME-3M melanoma, 118%. Moreover, the growth with MDA-MB-231 breast is 105%; in the experiment on SF-268 CNS it was 84.5%; in the experiment with SF-295 CNS, 282%; with SF-539 CNS, 117%; with UACC-257 melanoma, 81.2%; in the experiment with M14 melanoma it was 118%.

The record behind these values is PubChem BioAssay (NCI).
